# Assay results as given in publication PMC7862700, “An all-to-all approach to the identification of sequence-specific readers for epigenetic DNA modifications on cytosine”.
# Experiments:
# Experiment in all cases: DAPPL (digital affinity profiling via proximity ligation, sequencing); 10 mM Tris-HCl pH 7.5, 50 mM NaCl, 1 mM DTT, 4% glycerol, room temperature, 30 min; GST-TFs on glutathione beads, 16-mer random dsDNA library, 0.1% formaldehyde crosslink after washing; high values mean tight binding
# [1] = biological target: T1, FLI1 (Homo sapiens, UniProt Q01543 1-452); conditions: protein: recombinant; tags: N-terminal GST; dsDNA, one strand shown
# T1 sequence: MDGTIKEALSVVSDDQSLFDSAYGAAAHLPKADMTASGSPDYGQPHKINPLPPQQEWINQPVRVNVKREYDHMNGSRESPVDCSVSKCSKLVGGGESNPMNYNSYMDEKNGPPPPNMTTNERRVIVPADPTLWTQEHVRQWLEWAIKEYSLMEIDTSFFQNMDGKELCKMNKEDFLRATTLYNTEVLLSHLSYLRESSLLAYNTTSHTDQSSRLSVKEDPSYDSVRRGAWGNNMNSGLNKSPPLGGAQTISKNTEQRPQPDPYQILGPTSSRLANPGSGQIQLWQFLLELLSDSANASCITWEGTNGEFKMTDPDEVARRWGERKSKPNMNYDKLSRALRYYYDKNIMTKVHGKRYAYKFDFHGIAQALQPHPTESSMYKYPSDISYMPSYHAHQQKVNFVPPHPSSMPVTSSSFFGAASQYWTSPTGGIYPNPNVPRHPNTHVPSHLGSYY
# Method in brief: (§1)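 GST fusions of human transcription factors were expressed in yeast and captured with glutathione beads. Once given DNA barcodes and pooled alongside a tag-only sample, they were incubated for 30 min at room temperature with 200 nmole of a random double-stranded 16-mer DNA library in Tris/NaCl/DTT/glycerol buffer, then washed, crosslinked (0.1% formaldehyde), proximity-ligated, PCR-amplified and sequenced on an Illumina NextSeq500. The binding signal of each hexamer is its read frequency for a factor divided by its frequency for the tag-only sample.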
# [2] = biological target: T2, ELK1 (Homo sapiens, UniProt P19419 1-428); conditions: protein: recombinant; tags: N-terminal GST; dsDNA, one strand shown
# T2 sequence: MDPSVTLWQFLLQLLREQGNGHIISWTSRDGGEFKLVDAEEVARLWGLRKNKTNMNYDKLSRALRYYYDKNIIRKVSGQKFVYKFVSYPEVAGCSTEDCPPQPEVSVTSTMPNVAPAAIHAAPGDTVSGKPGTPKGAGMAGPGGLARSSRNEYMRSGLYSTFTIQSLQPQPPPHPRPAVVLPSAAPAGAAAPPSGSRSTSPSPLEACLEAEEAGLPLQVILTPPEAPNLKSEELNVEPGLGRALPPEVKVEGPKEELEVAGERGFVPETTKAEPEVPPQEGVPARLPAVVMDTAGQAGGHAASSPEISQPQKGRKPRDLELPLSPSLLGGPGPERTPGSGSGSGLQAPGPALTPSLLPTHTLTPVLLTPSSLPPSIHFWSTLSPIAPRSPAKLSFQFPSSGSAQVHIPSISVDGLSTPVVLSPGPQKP
# Method in brief: as §1
# [3] = biological target: T3, GABPA (Homo sapiens, UniProt Q06546 1-454); conditions: protein: recombinant; tags: N-terminal GST; dsDNA, one strand shown
# T3 sequence: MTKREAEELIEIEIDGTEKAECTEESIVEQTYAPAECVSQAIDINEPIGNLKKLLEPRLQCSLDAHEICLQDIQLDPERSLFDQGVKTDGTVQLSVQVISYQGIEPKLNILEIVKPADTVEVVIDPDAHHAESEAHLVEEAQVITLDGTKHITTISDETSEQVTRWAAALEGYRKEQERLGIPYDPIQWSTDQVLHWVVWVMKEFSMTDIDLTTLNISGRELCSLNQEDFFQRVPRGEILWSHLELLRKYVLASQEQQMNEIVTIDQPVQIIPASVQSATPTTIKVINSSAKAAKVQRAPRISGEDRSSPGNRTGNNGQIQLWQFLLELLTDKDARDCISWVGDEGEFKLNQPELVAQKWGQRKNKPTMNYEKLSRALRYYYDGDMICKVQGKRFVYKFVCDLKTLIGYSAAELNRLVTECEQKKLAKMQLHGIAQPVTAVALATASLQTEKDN
# Method in brief: as §1
# [4] = biological target: T4, ERG (Homo sapiens, UniProt P11308 1-479); conditions: protein: recombinant; tags: N-terminal GST; dsDNA, one strand shown
# T4 sequence: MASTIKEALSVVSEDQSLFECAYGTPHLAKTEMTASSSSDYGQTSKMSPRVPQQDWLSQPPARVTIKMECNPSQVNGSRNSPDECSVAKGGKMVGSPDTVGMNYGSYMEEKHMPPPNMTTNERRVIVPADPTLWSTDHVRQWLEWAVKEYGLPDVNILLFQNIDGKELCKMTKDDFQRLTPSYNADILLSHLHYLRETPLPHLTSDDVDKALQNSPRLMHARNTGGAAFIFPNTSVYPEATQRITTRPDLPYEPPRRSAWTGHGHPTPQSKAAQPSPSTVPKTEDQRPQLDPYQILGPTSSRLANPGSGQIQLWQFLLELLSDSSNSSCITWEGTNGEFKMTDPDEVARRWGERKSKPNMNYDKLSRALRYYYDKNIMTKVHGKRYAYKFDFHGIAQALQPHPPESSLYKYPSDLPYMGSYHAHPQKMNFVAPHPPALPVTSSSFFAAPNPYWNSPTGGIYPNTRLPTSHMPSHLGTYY
# Method in brief: as §1
# [5] = biological target: ELF1 (Homo sapiens, UniProt P32519 1-619); conditions: protein: recombinant; tags: N-terminal GST; dsDNA, one strand shown
# Method in brief: as §1
# [6] = biological target: T5, EHF (Homo sapiens, UniProt Q9NZC4 1-300); conditions: protein: recombinant; tags: N-terminal GST; dsDNA, one strand shown
# T5 sequence: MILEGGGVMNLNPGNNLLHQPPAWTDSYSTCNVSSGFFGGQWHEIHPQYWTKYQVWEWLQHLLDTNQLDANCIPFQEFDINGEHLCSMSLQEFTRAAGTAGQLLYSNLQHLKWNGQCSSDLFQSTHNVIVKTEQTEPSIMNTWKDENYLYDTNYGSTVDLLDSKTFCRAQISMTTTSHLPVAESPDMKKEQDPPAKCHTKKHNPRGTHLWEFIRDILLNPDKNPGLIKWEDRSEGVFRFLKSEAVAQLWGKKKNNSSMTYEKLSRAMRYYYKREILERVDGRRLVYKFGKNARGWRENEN
# Method in brief: as §1
# [7] = biological target: SPI1 (Homo sapiens, UniProt P17947 1-270); conditions: protein: recombinant; tags: N-terminal GST; dsDNA, one strand shown
# Method in brief: as §1
# [8] = biological target: SPIB (Homo sapiens, UniProt Q01892 1-262); conditions: protein: recombinant; tags: N-terminal GST; dsDNA, one strand shown
# Method in brief: as §1
# [9] = biological target: T6, ELK3 (Homo sapiens, UniProt P41970 1-407); conditions: protein: recombinant; tags: N-terminal GST; dsDNA, one strand shown
# T6 sequence: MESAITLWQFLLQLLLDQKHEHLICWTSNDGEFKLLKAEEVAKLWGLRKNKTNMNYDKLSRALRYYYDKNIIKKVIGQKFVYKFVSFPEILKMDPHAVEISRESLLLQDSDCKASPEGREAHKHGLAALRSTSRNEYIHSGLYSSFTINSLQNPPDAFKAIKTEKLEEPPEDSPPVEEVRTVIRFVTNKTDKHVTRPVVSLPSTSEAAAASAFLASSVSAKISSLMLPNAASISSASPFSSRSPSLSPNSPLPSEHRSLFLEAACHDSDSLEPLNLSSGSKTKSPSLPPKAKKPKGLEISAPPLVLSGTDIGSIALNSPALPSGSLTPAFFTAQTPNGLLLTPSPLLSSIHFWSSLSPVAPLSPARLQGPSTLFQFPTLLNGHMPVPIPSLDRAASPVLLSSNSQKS
# Method in brief: as §1
# [10] = biological target: T7, FEV (Homo sapiens, UniProt Q99581 1-238); conditions: protein: recombinant; tags: N-terminal GST; dsDNA, one strand shown
# T7 sequence: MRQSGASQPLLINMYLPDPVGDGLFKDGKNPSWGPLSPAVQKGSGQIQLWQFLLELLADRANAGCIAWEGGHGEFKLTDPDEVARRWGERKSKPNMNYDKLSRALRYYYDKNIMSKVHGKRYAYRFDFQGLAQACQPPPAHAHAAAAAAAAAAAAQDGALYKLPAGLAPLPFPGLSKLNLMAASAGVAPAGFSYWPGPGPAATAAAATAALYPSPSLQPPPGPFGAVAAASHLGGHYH
# Method in brief: as §1
# [11] = biological target: ETV5 (Homo sapiens, UniProt P41161 1-510); conditions: protein: recombinant; tags: N-terminal GST; dsDNA, one strand shown
# Method in brief: as §1
# [12] = biological target: HSF1 (Homo sapiens, UniProt Q00613 1-529); conditions: protein: recombinant; tags: N-terminal GST; chain copies: 3; dsDNA, one strand shown
# Method in brief: as §1
# [13] = biological target: T8, SPIC (Homo sapiens, UniProt Q8N5J4 1-248); conditions: protein: recombinant; tags: N-terminal GST; dsDNA, one strand shown
# T8 sequence: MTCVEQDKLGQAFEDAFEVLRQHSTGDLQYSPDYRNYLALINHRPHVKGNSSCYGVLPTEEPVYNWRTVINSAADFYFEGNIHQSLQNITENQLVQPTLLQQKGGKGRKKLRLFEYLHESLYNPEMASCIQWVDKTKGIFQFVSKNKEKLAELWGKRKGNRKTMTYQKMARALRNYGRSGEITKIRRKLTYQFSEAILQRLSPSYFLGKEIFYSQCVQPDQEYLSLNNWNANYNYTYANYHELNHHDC
# Method in brief: as §1
# [14] = biological target: ELF4 (Homo sapiens, UniProt Q99607 1-663); conditions: protein: recombinant; tags: N-terminal GST; dsDNA, one strand shown
# Method in brief: as §1
# [15] = biological target: T9, ELK4 (Homo sapiens, UniProt P28324-2 1-405); conditions: protein: recombinant; tags: N-terminal GST; dsDNA, one strand shown
# T9 sequence: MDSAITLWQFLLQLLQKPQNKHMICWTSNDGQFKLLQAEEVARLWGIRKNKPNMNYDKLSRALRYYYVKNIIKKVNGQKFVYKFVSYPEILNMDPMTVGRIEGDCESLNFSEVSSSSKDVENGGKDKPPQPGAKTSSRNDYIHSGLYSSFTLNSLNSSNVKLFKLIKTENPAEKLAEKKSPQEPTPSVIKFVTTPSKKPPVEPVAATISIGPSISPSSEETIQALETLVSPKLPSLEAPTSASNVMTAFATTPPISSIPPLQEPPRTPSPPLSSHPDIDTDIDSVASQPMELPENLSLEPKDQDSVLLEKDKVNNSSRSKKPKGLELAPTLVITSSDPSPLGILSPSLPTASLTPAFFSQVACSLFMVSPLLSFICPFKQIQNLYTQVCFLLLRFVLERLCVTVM
# Method in brief: as §1
# [16] = biological target: T10, ETV2 (Homo sapiens, UniProt O00321 1-342); conditions: protein: recombinant; tags: N-terminal GST; dsDNA, one strand shown
# T10 sequence: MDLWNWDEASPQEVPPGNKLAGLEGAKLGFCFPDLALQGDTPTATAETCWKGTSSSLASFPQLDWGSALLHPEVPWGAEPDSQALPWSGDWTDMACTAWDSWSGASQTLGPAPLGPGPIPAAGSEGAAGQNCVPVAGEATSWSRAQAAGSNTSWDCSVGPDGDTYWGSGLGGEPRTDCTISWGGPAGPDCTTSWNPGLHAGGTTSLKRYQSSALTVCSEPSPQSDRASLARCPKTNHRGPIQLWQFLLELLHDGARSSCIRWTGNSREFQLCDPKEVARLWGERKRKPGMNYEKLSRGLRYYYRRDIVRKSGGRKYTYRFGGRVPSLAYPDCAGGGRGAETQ
# Method in brief: as §1
# [17] = biological target: T11, ELF3 (Homo sapiens, UniProt P78545 1-371); conditions: protein: recombinant; tags: N-terminal GST; dsDNA, one strand shown
# T11 sequence: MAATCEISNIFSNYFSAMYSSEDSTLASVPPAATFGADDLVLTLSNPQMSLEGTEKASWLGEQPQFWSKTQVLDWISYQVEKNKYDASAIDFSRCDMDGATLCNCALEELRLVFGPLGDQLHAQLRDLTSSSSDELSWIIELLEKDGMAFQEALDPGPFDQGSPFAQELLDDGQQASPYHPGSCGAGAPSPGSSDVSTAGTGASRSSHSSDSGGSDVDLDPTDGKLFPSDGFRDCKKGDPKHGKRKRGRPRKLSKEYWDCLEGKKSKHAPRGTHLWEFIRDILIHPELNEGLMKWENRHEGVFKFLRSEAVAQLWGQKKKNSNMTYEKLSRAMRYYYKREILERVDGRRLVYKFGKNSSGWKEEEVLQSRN
# Method in brief: as §1
# [18] = biological target: CRX (Homo sapiens, UniProt O43186 1-299); conditions: protein: recombinant; tags: N-terminal GST; dsDNA, one strand shown
# Method in brief: as §1
# [19] = biological target: ETV1 (Homo sapiens, UniProt P50549 1-477); conditions: protein: recombinant; tags: N-terminal GST; dsDNA, one strand shown
# Method in brief: as §1
# ETV1, sequence (P50549 whole entry): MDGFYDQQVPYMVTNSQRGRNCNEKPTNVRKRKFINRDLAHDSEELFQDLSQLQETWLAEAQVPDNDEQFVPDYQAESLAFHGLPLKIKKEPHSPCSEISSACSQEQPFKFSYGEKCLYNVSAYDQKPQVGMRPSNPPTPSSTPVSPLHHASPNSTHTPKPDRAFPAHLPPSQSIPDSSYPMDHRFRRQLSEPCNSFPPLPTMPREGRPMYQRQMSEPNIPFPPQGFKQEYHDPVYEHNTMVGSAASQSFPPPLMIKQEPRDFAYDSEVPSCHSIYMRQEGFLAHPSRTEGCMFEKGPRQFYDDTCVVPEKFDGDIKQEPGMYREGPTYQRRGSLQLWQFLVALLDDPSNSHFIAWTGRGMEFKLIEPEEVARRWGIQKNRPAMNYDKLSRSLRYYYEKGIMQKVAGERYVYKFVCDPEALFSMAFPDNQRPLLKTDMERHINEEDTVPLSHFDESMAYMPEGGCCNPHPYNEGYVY
# SPIB, sequence (Q01892 whole entry): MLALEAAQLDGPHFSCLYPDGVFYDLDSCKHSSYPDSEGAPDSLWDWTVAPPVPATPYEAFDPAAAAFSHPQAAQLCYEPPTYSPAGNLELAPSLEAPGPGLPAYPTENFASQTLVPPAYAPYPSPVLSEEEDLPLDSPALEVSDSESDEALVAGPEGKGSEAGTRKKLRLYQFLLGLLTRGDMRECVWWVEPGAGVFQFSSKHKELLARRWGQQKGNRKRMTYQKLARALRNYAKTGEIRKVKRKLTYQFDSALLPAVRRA
# ELF1, sequence (P32519 whole entry): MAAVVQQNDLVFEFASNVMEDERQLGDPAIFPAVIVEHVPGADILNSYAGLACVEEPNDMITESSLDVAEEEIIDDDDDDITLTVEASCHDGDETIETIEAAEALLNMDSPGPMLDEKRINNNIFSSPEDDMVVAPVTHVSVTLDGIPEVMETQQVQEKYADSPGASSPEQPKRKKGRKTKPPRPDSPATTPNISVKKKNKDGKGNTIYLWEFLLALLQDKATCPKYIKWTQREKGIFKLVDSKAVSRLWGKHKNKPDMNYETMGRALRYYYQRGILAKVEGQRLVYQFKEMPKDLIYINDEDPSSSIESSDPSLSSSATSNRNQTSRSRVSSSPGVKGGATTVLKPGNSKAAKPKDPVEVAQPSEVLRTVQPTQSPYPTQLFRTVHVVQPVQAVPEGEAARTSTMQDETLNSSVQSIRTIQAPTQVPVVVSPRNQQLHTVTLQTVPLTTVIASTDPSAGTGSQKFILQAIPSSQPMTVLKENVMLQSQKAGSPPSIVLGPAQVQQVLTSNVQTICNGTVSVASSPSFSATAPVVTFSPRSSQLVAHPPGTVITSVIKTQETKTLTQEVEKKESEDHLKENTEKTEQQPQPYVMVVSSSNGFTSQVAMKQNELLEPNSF
# ETV5, sequence (P41161 whole entry): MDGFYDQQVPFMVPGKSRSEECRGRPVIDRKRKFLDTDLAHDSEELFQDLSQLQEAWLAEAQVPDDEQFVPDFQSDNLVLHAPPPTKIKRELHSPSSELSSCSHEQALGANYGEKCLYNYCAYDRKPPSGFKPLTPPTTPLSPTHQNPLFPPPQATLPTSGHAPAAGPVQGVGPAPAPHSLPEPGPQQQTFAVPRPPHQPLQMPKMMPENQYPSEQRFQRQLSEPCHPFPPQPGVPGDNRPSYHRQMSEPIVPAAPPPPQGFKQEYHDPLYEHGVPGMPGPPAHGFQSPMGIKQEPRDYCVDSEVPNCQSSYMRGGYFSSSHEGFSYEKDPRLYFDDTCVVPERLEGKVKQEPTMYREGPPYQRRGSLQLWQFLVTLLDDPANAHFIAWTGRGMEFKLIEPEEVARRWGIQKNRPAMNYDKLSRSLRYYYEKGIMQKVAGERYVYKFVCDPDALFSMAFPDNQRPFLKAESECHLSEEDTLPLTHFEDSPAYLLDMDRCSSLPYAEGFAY
# ELF4, sequence (Q99607 whole entry): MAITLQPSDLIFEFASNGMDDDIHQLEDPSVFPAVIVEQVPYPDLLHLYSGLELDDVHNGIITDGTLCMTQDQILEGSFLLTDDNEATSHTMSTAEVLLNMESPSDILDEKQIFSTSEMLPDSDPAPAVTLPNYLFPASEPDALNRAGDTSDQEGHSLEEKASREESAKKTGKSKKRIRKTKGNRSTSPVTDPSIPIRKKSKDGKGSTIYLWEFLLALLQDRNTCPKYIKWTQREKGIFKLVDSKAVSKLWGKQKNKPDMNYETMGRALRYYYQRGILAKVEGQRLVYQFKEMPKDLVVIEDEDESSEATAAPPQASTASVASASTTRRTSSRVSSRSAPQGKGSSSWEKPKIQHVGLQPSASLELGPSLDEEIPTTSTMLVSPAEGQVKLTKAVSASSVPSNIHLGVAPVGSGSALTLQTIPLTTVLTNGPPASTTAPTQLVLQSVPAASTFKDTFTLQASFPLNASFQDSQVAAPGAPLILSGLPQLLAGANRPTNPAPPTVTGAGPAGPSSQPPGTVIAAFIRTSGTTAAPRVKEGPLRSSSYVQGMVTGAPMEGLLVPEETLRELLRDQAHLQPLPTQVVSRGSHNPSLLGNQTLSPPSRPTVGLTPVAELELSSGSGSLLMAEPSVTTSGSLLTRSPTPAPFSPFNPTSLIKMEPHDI
# HSF1, sequence (Q00613 whole entry): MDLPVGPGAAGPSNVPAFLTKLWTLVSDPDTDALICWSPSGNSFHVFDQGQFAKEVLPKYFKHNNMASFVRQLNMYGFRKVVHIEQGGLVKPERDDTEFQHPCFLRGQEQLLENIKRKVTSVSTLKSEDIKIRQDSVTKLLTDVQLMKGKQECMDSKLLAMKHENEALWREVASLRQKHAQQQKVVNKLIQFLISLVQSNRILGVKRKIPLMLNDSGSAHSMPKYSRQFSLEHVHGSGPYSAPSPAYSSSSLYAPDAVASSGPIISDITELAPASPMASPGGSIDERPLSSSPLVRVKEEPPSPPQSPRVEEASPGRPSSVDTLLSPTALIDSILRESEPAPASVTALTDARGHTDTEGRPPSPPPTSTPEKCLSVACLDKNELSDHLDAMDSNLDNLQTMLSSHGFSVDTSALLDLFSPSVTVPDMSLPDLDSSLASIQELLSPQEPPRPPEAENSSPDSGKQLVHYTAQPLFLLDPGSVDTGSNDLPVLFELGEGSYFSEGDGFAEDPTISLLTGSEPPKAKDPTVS
# CRX, sequence (O43186 whole entry): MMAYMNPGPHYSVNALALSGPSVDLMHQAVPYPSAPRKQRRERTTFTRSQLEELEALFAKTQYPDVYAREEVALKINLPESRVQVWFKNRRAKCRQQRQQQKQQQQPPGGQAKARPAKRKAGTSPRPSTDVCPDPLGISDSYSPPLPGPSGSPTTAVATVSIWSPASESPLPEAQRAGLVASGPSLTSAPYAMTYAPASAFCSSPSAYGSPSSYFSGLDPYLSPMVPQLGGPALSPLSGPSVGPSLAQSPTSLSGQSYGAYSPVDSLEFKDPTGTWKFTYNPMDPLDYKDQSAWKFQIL
sequence,measurement,setting,value
GCTATA,binding signal,[1],"1.17 fold enrichment (6-mer frequency, TF over GST control)"
same,binding signal,[2],"1.11 fold enrichment (6-mer frequency, TF over GST control)"
same,binding signal,[3],"1.16 fold enrichment (6-mer frequency, TF over GST control)"
same,binding signal,[4],"1.16 fold enrichment (6-mer frequency, TF over GST control)"
same,binding signal,[5],"1.19 fold enrichment (6-mer frequency, TF over GST control)"
same,binding signal,[6],"1.16 fold enrichment (6-mer frequency, TF over GST control)"
same,binding signal,[7],"1.09 fold enrichment (6-mer frequency, TF over GST control)"
same,binding signal,[8],"1.25 fold enrichment (6-mer frequency, TF over GST control)"
same,binding signal,[9],"1.24 fold enrichment (6-mer frequency, TF over GST control)"
same,binding signal,[10],"1.14 fold enrichment (6-mer frequency, TF over GST control)"
same,binding signal,[11],"1.18 fold enrichment (6-mer frequency, TF over GST control)"
same,binding signal,[12],"1.08 fold enrichment (6-mer frequency, TF over GST control)"
same,binding signal,[13],"1.08 fold enrichment (6-mer frequency, TF over GST control)"
same,binding signal,[14],"1.14 fold enrichment (6-mer frequency, TF over GST control)"
same,binding signal,[15],"1.18 fold enrichment (6-mer frequency, TF over GST control)"
same,binding signal,[16],"1.2 fold enrichment (6-mer frequency, TF over GST control)"
same,binding signal,[17],"1.22 fold enrichment (6-mer frequency, TF over GST control)"
same,binding signal,[18],"1.23 fold enrichment (6-mer frequency, TF over GST control)"
same,binding signal,[19],"1.14 fold enrichment (6-mer frequency, TF over GST control)"
